Assay outcomes (PubChem BioAssay)
FMDV Renilla – Primary qHTS Assay for Foot and Mouth Disease Virus Antivirals against NCGC Sytravon and CBC Compound Libraries: Renilla Luciferase Signal | FMDV replicon cells, Renilla luciferase signal | hit rate 0.32% among 120,000 | AID 1745857, 2022 | Potency, µM (highest dose often 57.5 µM), hits mostly inhibitors; note: nearly all actives have a fitted effect of over 55% in size
FMDV FLuc – Primary qHTS Assay for Foot and Mouth Disease Virus Antivirals against NCGC Sytravon and CBC Compound Libraries: Firefly Luciferase Signal | AID 1745856, 2022 | Potency, µM (doses to about 57.5 µM), hits mostly inhibitors | FMDV antiviral cell assay, firefly luciferase signal | hit rate 0.23% among 120,000; note: nearly all actives have a fitted effect of over 60% in size
Numbers stand for hits; [ ] = dose if it differs, or a comment. Compounds with a hit are over-represented: about 0.45% of the library has one in this group of screens. Calls come from the whole dose curve.

What do the screens show for `CCC1CN(C(=O)N2CCC(C(=O)Nc3cc(C)ccc3C)CC2)c2ccccc2O1` (stereo not drawn)?
FMDV Renilla: inactive; FMDV FLuc: inactive

What do the screens show for `COc1ccc(NC(=O)COc2ccc(Cl)cc2)c2cccnc12`?
FMDV Renilla: 11µM; FMDV FLuc: inconclusive

Results for COc1ccc(C(=O)N(C)CC23CC4CC(CC(C4)C2)C3)c(O)c1 ?
FMDV Renilla: inactive; FMDV FLuc: inactive

Results for COc1ccc(NC(=O)c2ccc3c(c2)NC(=O)CS3)cn1 ?
FMDV Renilla: inactive; FMDV FLuc: inactive

Results for COc1ccc(-c2c(C)oc3cc(OCC(=O)OC(C)(C)C)ccc3c2=O)cc1OC ?
FMDV Renilla: inconclusive; FMDV FLuc: 28µM

Results for C=CCOC(=O)C(C#N)c1nc2ccccc2nc1N1CCN(C(c2ccccc2)c2ccccc2)CC1 (stereo not drawn) ?
FMDV Renilla: inactive; FMDV FLuc: inactive

How did CS(=O)(=O)N1CCC(NS(=O)(=O)c2ccc(F)cc2)CC1 do in these assays?
FMDV Renilla: inactive; FMDV FLuc: inactive

Results for COc1ccc(NC(=O)COc2c(C)cccc2C)c2cccnc12 ?
FMDV Renilla: inactive; FMDV FLuc: inactive

What do the screens show for `Cc1nn(Cc2ccc(F)cc2)c(C)c1NC(=O)c1cc(-c2cccs2)on1`?
FMDV Renilla: inconclusive; FMDV FLuc: 35µM

What do the screens show for `Cc1cc(C(=O)Cn2c(Cl)nc3c2c(=O)n(C)c(=O)n3C)c(C)n1C`?
FMDV Renilla: inactive; FMDV FLuc: inactive

How did COc1ccc(CNC(=O)NCc2cccc(OC)c2)cc1 do in these assays?
FMDV Renilla: inactive; FMDV FLuc: inactive

How did CCC(C)C(=O)NCc1ccc(COC(C)C)cc1 (stereo not drawn) do in these assays?
FMDV Renilla: inactive; FMDV FLuc: inactive

Results for Cc1ccc2c(c1)cc(C(=O)Nc1ccccc1)n2C ?
FMDV Renilla: inactive; FMDV FLuc: inactive

What do the screens show for `COc1ccc(NC(=O)c2ccccc2Cl)c2cccnc12`?
FMDV Renilla: inactive; FMDV FLuc: inactive

How did COc1ccc(NC(=O)c2ccc(NC(=O)N3CCSc4ncccc43)cc2)cc1 do in these assays?
FMDV Renilla: inactive; FMDV FLuc: inactive

How did CC(C#N)CN(C)C(=O)CNC(=O)NCc1ccco1 (stereo not drawn) do in these assays?
FMDV Renilla: inactive; FMDV FLuc: inactive

What do the screens show for `COc1ccc(-c2nn3c(=O)c(NC(=O)c4ccccc4C)cnc3o2)cc1`?
FMDV Renilla: inactive; FMDV FLuc: inactive

What do the screens show for `CCc1ccc(C(=O)Nc2ccc3oc(C)nc3c2)cc1`?
FMDV Renilla: 10µM; FMDV FLuc: inactive

What do the screens show for `CCS(=O)(=O)c1ncc(Cl)c(C(=O)N(Cc2ccccc2)Cc2ccco2)n1`?
FMDV Renilla: inactive; FMDV FLuc: 22.4µM

Results for CCC(Oc1ccc(F)cc1)C(=O)Nc1nc(-c2ccc(F)cc2)ns1 (stereo not drawn) ?
FMDV Renilla: inconclusive; FMDV FLuc: 25µM

How did COC1C(O)CC(OC2C(O)CC(OC3C(O)CC(OC4CCC5(C)C(CCC6[C@@H]5CC(O)C5(C)C(C7=CC(=O)OC7)CCC65O)C4)OC3C)OC2C)OC1C (stereo partly drawn) do in these assays?
FMDV Renilla: 0.501µM; FMDV FLuc: inconclusive

How did CCCNC(=O)C(C)NC(=O)c1cc(C2CC2)nc2c1cnn2C(C)C (stereo not drawn) do in these assays?
FMDV Renilla: inactive; FMDV FLuc: inactive

How did Cc1cc(C)c(NC(=O)c2ccc(C)c(S(=O)(=O)N3CCCCC3)c2)c(Cl)c1 do in these assays?
FMDV Renilla: inactive; FMDV FLuc: inconclusive

How did CCN1CCN(CCOc2ccc3c(=O)c(-c4ccc(Br)cc4)coc3c2)CC1 do in these assays?
FMDV Renilla: inconclusive; FMDV FLuc: inactive

How did COc1ccc(OC)c(NC(=O)[C@H]2C[C@@H]3CCCN3[C@]23C(=O)Nc2c(Cl)cccc23)c1 do in these assays?
FMDV Renilla: inactive; FMDV FLuc: inactive

What do the screens show for `Cc1c(CC(=O)N2CCN(c3ccccc3)CC2)c(=O)oc2cc(O)ccc12`?
FMDV Renilla: inactive; FMDV FLuc: inactive

What do the screens show for `CCn1c2c(c(=O)n3ncc(C(=O)Nc4ccc(F)c(Cl)c4)c13)CN(Cc1ccc(OC)cc1)CC2`?
FMDV Renilla: inactive; FMDV FLuc: inactive

How did Cc1csc2nc(-c3cccc(NC(=O)c4ccccc4F)c3)cn12 do in these assays?
FMDV Renilla: inactive; FMDV FLuc: inactive

How did O=S(=O)(/C(=C/c1ccc2ccccc2c1)c1nc2ccccc2[nH]1)c1ccccc1 do in these assays?
FMDV Renilla: 15.8µM; FMDV FLuc: 35.5µM

How did CCC1CCCCN1S(=O)(=O)c1ccc(NC(=O)c2snnc2C)cc1 (stereo not drawn) do in these assays?
FMDV Renilla: inconclusive; FMDV FLuc: 18µM

How did CCOc1ccc2ccccc2c1C=O do in these assays?
FMDV Renilla: inactive; FMDV FLuc: inactive

What do the screens show for `CC(=O)Nc1ccc(S(=O)(=O)N2CCCCCC2c2ccc(C)s2)cc1` (stereo not drawn)?
FMDV Renilla: inactive; FMDV FLuc: inactive

What do the screens show for `CC[N+](C)(CC)CC(C[N+](C)(CC)CC)OCc1ccccc1`?
FMDV Renilla: inactive; FMDV FLuc: inactive

What do the screens show for `CC(C)(C)c1ccc(NC(=O)c2ccc(CN3CCCC3=O)cc2)cc1`?
FMDV Renilla: 22µM; FMDV FLuc: inconclusive
